The full data set covers some 7,900 targets. This sample favours those with a hit. About 0.6% of all pairs of compound and target were hits.

UniProt Q13011, sequence (Q13011 whole entry, looked up): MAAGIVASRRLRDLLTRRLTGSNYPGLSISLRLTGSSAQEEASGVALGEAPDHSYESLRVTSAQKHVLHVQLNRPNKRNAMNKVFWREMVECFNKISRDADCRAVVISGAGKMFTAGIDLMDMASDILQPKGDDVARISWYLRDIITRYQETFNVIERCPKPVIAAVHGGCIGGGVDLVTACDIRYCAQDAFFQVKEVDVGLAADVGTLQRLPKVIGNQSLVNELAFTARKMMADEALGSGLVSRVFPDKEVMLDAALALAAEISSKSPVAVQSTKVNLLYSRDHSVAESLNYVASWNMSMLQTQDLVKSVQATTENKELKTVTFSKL
UniProt Q58WW2, sequence (Q58WW2 whole entry, looked up): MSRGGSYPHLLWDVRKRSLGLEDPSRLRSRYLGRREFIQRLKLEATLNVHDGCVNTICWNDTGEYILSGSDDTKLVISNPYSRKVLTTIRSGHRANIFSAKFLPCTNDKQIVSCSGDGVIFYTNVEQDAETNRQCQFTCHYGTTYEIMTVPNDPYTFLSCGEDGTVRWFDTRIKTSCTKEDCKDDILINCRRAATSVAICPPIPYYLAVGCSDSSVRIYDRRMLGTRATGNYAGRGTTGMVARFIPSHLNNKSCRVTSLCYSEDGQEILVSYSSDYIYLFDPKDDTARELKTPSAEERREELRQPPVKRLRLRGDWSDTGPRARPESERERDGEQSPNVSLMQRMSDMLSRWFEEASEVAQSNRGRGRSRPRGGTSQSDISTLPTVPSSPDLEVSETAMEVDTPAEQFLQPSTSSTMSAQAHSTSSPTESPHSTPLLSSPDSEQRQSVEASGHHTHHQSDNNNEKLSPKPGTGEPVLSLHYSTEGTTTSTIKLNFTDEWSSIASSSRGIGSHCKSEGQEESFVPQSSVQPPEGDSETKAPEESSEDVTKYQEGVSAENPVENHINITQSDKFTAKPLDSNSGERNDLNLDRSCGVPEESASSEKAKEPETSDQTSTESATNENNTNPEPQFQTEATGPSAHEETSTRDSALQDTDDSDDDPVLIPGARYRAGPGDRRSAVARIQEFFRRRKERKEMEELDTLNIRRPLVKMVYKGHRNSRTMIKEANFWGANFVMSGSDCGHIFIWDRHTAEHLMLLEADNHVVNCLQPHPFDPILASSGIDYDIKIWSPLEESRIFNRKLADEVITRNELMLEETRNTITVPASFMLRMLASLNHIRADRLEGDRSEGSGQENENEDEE
UniProt O75477, sequence (O75477 whole entry, looked up): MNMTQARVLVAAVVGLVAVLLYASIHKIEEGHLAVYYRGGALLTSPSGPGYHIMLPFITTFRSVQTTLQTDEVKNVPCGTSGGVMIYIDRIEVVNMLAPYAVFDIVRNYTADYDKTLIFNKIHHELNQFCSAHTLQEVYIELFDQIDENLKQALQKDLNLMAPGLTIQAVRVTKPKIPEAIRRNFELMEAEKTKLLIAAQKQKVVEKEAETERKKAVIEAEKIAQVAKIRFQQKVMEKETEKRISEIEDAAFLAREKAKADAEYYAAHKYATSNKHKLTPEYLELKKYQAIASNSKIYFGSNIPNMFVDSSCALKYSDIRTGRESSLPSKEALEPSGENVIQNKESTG
UniProt Q8N3D4, sequence (Q8N3D4 whole entry, looked up): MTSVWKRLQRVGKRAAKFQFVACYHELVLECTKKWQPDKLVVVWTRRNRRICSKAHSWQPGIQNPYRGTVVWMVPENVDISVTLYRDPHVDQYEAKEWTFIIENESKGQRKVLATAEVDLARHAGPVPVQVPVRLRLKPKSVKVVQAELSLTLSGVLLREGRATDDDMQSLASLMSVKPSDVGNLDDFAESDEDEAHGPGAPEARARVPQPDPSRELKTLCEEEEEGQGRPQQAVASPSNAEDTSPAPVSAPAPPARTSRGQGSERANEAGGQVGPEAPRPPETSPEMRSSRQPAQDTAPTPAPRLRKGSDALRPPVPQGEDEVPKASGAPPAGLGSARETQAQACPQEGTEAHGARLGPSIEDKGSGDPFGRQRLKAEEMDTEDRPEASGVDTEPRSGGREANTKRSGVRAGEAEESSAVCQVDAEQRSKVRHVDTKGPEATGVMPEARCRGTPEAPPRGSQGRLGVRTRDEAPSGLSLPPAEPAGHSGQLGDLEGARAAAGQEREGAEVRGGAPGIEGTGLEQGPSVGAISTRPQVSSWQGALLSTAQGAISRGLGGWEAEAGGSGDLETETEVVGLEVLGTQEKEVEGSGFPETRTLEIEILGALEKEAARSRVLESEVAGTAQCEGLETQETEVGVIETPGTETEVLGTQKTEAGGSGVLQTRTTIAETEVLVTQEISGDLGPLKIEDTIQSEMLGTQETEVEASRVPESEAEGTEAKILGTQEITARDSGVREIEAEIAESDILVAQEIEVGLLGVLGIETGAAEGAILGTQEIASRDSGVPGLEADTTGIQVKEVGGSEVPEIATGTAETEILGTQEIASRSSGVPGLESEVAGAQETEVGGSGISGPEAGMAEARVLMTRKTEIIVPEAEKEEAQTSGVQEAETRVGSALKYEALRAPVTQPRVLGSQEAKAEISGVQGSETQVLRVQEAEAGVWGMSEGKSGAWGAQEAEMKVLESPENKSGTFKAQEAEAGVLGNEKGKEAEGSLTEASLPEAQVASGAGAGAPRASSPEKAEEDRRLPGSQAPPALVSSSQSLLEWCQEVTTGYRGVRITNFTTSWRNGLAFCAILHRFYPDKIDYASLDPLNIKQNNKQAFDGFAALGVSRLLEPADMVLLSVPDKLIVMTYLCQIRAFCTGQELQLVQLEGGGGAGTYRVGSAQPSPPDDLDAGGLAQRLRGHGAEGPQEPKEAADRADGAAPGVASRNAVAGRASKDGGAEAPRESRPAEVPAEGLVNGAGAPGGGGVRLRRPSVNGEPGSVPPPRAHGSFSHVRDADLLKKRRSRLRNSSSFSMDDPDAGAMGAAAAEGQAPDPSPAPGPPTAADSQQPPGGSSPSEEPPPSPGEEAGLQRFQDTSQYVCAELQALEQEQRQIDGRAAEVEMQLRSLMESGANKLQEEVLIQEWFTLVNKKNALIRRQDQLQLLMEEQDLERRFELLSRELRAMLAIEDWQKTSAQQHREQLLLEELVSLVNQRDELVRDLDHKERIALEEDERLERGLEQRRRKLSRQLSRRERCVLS
UniProt Q9NV06, sequence (Q9NV06 whole entry, looked up): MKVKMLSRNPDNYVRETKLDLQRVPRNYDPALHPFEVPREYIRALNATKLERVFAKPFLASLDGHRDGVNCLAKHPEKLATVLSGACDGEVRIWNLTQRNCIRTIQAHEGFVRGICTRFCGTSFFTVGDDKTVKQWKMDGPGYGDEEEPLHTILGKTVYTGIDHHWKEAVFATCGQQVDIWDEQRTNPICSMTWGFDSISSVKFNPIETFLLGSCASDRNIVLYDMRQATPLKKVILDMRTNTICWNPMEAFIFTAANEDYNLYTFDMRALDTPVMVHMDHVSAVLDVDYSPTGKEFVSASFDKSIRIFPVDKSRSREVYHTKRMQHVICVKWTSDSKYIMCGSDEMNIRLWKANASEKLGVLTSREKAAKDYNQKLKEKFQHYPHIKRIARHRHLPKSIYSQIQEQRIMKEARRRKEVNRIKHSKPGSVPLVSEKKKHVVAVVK
UniProt Q13948, sequence (Q13948 whole entry, looked up): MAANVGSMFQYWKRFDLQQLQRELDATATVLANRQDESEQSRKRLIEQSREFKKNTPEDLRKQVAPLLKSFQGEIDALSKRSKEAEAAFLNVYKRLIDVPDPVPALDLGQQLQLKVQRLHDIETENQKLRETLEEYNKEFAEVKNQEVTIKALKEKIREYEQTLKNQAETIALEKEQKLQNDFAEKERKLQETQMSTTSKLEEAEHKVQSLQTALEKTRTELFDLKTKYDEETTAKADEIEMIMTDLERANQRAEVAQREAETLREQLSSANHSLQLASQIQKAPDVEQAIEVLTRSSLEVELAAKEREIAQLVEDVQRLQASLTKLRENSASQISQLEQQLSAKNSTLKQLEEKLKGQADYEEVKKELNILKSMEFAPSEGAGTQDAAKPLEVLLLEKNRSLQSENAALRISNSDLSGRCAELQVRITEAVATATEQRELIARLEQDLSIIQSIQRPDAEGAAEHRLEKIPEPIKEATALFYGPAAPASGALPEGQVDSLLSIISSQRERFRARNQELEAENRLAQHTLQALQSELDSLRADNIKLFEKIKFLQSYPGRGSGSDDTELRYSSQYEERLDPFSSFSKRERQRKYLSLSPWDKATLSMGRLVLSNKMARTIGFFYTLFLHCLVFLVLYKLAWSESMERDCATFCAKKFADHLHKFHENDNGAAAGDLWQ
UniProt Q8N128, sequence (Q8N128 whole entry, looked up): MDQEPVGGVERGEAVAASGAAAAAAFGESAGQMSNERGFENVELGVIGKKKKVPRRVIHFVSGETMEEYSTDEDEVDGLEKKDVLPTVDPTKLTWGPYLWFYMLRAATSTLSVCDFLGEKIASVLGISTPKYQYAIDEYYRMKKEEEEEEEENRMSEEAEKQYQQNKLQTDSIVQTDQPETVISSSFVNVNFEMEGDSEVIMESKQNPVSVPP
UniProt O94905, sequence (O94905 whole entry, looked up): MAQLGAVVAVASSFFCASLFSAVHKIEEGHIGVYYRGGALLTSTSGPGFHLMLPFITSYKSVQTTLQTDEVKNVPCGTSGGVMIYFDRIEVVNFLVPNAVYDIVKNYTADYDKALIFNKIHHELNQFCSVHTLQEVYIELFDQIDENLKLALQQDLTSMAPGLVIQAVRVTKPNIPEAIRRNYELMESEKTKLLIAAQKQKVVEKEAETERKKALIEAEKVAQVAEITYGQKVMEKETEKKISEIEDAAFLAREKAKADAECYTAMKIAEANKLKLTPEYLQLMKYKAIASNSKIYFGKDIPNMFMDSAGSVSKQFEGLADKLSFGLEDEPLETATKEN
UniProt Q9H773, sequence (Q9H773 whole entry, looked up): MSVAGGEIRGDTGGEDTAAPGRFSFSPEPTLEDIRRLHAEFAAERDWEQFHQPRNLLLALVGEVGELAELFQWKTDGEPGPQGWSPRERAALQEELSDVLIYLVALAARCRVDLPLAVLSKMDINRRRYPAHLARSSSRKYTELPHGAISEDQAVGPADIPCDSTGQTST

Compound in the first test: Cc1ccc(-n2nc(C(C)(C)C)cc2NC(=O)Nc2ccc(OCCN3CCOCC3)c3ccccc23)cc1 [doramapimod]
Nature of the test: log2 fold change, soluble protein after heating vs DMSO (PISA); higher = thermal stabilisation; K562 cells, 10 uM, 30 min; active = over 0.2 and 3.5 SD of the protein, either way, in both replicates (recomputed). The procedure, abridged:
(§1)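 Soluble protein was defined as the supernatant after 21,000xg for 90 min. It came from K562 cells at 2×10^6 cells/mL given 10 μM compound for 30 min, heated in aliquots for 3 min across 48°C-58°C, pooled, and extracted in PBS with 0.5% NP-40 at 4°C, and was quantified by TMTpro 16plex LC-MS/MS with equalised channel sums. Thermal stability against control samples, from duplicates, is reported as log2 fold change.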
For DNAJB12 (UniProt Q9NXW2), the log2 fold change was -0.034 (inactive).

Regarding DHFR (UniProt P00374), the log2 fold change is 0.179 (inactive).

Take DFFB (UniProt O76075): the log2 fold change is -0.021 (inactive).

EXOC5 (UniProt O00471): the log2 fold change is 0.008 (inactive).

In the case of DCTPP1 (UniProt Q9H773), the log2 fold change is -0.002 (inactive).

Take DHX40 (UniProt Q8IX18): the log2 fold change is 0.065 (inactive).

EOGT (UniProt Q5NDL2): the log2 fold change was 0.068 (inactive).

Turning to DHCR7 (UniProt Q9UBM7), the log2 fold change was 0.049 (inactive).

In the case of CUTA isoform 2 (UniProt O60888), the log2 fold change is -0.019 (inactive).

On to ERLIN1 (UniProt O75477), for which the log2 fold change is 0.057 (inactive).

Turning to EXOC1 (UniProt Q9NV70), the log2 fold change is 0.138 (inactive).

With CUX1 isoform 2 (UniProt Q13948), the log2 fold change is -0.015 (inactive).

As for DNM2 (UniProt P50570), the log2 fold change is -0.039 (inactive).

As to DHRS7B (UniProt Q6IAN0), the log2 fold change was -0.006 (inactive).

As to DIP2A (UniProt Q14689), the log2 fold change is 0.141 (inactive).

On to FAM114A2 (UniProt Q9NRY5), for which the log2 fold change is -0.052 (inactive).

On to FAF2 (UniProt Q96CS3), for which the log2 fold change is 0.023 (inactive).

On to ECH1 (UniProt Q13011), for which the log2 fold change is -0.023 (inactive).

For DDOST (UniProt P39656), the log2 fold change was 0.005 (inactive).

For the target DCAF6 isoform 3 (UniProt Q58WW2), the log2 fold change is 0.056 (inactive).

For the target DHCR24 (UniProt Q15392), the log2 fold change was 0.982 (active).

Regarding DNAH11 (UniProt Q96DT5), the log2 fold change was 0.037 (inactive).

Regarding DCAF13 (UniProt Q9NV06), the log2 fold change was 0.173 (inactive).

As for CYBA (UniProt P13498), the log2 fold change was 0.01 (inactive).

Take FADS1, A0A0A0MR51: the log2 fold change was 0 (inactive).

In the case of DPP8 (UniProt Q6V1X1), the log2 fold change is 0.008 (inactive).

DDB1 (UniProt Q16531): the log2 fold change is -0.033 (inactive).

As to CUX1 isoform 3 (UniProt P39880), the log2 fold change is 0.019 (inactive).

Consider EHBP1L1 (UniProt Q8N3D4), for which the log2 fold change was -0.018 (inactive).

As for EXOC7 (UniProt Q9UPT5), the log2 fold change is -0.029 (inactive).

As to DHX36 (UniProt Q9H2U1), the log2 fold change is 0.051 (inactive).

With DBR1 (UniProt Q9UK59), the log2 fold change is 0.02 (inactive).

Regarding ERLIN2 (UniProt O94905), the log2 fold change was 0.057 (inactive).

On to DAG1 (UniProt Q14118), for which the log2 fold change was -0.001 (inactive).

Regarding EFL1 (UniProt Q7Z2Z2), the log2 fold change was -0.013 (inactive).

For DHRS3 (UniProt O75911), the log2 fold change is -0.037 (inactive).

With FAM160B1 (UniProt Q5W0V3), the log2 fold change is -0.018 (inactive).

As to EHD2 (UniProt Q9NZN4), the log2 fold change was 0 (inactive).

As to DTWD1 (UniProt Q8N5C7), the log2 fold change is 0.009 (inactive).

On to FAM177A1 isoform 2 (UniProt Q8N128), for which the log2 fold change is -0.012 (inactive).

Compound in another test: Cc1ccc(C(=O)N(CCCN)[C@@H](c2nc3cc(Cl)ccc3c(=O)n2Cc2ccccc2)C(C)C)cc1 [ispinesib]
The description is as above. Put shortly:
as §1
Consider DNAJB12 (UniProt Q9NXW2), for which the log2 fold change is -0.227 (active).

For the target DHFR (UniProt P00374), the log2 fold change is -0.207 (inactive).

As to DFFB (UniProt O76075), the log2 fold change is -0.006 (inactive).

As for EXOC5 (UniProt O00471), the log2 fold change was -0.342 (active).

Consider DCTPP1 (UniProt Q9H773), for which the log2 fold change is 0.203 (inactive).

For DHX40 (UniProt Q8IX18), the log2 fold change is -0.215 (inactive).

With EOGT (UniProt Q5NDL2), the log2 fold change is -0.006 (inactive).

On to DHCR7 (UniProt Q9UBM7), for which the log2 fold change was -0.056 (inactive).

Turning to CUTA isoform 2 (UniProt O60888), the log2 fold change is 0.109 (inactive).

Turning to ERLIN1 (UniProt O75477), the log2 fold change was -0.27 (active).

Turning to EXOC1 (UniProt Q9NV70), the log2 fold change was -0.472 (active).

Regarding CUX1 isoform 2 (UniProt Q13948), the log2 fold change was -0.008 (inactive).

For DNM2 (UniProt P50570), the log2 fold change is -0.01 (inactive).

On to DHRS7B (UniProt Q6IAN0), for which the log2 fold change was 0.367 (active).

As to DIP2A (UniProt Q14689), the log2 fold change was 0.01 (inactive).

FAM114A2 (UniProt Q9NRY5): the log2 fold change was -0.096 (inactive).

Turning to FAF2 (UniProt Q96CS3), the log2 fold change was -0.011 (inactive).

As for ECH1 (UniProt Q13011), the log2 fold change was -0.208 (inactive).

Take DDOST (UniProt P39656): the log2 fold change is 0.13 (inactive).

For DCAF6 isoform 3 (UniProt Q58WW2), the log2 fold change is 0.027 (inactive).

In the case of DHCR24 (UniProt Q15392), the log2 fold change was -0.053 (inactive).

As for DNAH11 (UniProt Q96DT5), the log2 fold change was -0.125 (inactive).

For the target DCAF13 (UniProt Q9NV06), the log2 fold change is -0.1 (inactive).

As to CYBA (UniProt P13498), the log2 fold change was -0.488 (active).

As to FADS1, A0A0A0MR51, the log2 fold change was -0.252 (active).

DPP8 (UniProt Q6V1X1): the log2 fold change is 0.019 (inactive).

In the case of DDB1 (UniProt Q16531), the log2 fold change was 0.009 (inactive).

Take CUX1 isoform 3 (UniProt P39880): the log2 fold change was -0.101 (inactive).

As for EHBP1L1 (UniProt Q8N3D4), the log2 fold change was -0.047 (inactive).

Turning to EXOC7 (UniProt Q9UPT5), the log2 fold change is -0.346 (active).

For DHX36 (UniProt Q9H2U1), the log2 fold change was -0.081 (inactive).

For DBR1 (UniProt Q9UK59), the log2 fold change is 0.058 (inactive).

ERLIN2 (UniProt O94905): the log2 fold change was -0.251 (active).

With DAG1 (UniProt Q14118), the log2 fold change was -0.001 (inactive).

EFL1 (UniProt Q7Z2Z2): the log2 fold change was -0.018 (inactive).

Turning to DHRS3 (UniProt O75911), the log2 fold change is 0.015 (inactive).

Consider FAM160B1 (UniProt Q5W0V3), for which the log2 fold change was -0.125 (inactive).

On to EHD2 (UniProt Q9NZN4), for which the log2 fold change was -0.007 (inactive).

For DTWD1 (UniProt Q8N5C7), the log2 fold change is -0.001 (inactive).

In the case of FAM177A1 isoform 2 (UniProt Q8N128), the log2 fold change was -0.082 (inactive).

(Values after the supplement of paper PMC10849652.)
